PubChem BioAssay (NCI)
The panel holds about 79,000 compounds, 15% with a hit somewhere; the sample as a whole holds those more often. Rule as the data show it: active = growth inhibition above about 70%; inactive = the rest.

Experiments:
[1] = NCI Yeast Anticancer Drug Screen. Data for the rad50 strain (AID 155);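 also: 0% = growth of vehicle-only cultures of the same strain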; details: S. cerevisiae rad50 strain growth inhibition; at 50.0 µM; active compounds read high
Procedure, shortened: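 Relative growth inhibition (compound vs vehicle) was measured in yeast with a defined repair-gene alteration.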

[2] = NCI Yeast Anticancer Drug Screen. Data for the mec2-1 strain (AID 157); details: S. cerevisiae mec2-1 strain, at 50.0 µM, active compounds read high
Procedure, shortened: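 Compounds were applied to mec2-1 yeast cells. Their growth was then compared with that of vehicle-treated cultures to give growth inhibition.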

[3] = NCI Yeast Anticancer Drug Screen. Data for the sgs1 mgt1 strain (AID 161);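 also: 0% = growth of cultures given vehicle only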; details: S. cerevisiae sgs1 mgt1 strain, at 50.0 µM, active compounds read high
Procedure, shortened: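 Compounds are added to genetically altered yeast, and growth is compared with cultures given vehicle alone to give percent inhibition.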

[4] = NCI Yeast Anticancer Drug Screen. Data for the cln2 rad14 strain (AID 165);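 also: 0% = growth equal to vehicle treated cultures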; details: S. cerevisiae cln2 rad14 strain, at 50.0 µM, active compounds read high
Procedure, shortened: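 Strain: cln2 rad14 yeast, altered in cell cycle control and DNA damage repair. Read-out: growth inhibition vs vehicle.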

[5] = NCI Yeast Anticancer Drug Screen. Data for the bub3 strain (AID 167); details: S. cerevisiae bub3 mutant strain, at 50.0 µM, active compounds read high
Procedure, shortened: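 Screening used yeast with an engineered genetic alteration affecting cell cycle control. Compound-exposed cultures were compared with vehicle cultures, and reduced growth was taken as inhibition.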

[6] = NCI Yeast Anticancer Drug Screen. Data for the mlh1 rad18 strain (AID 175); details: S. cerevisiae mlh1 rad18 strain growth inhibition; at 50.0 µM; active compounds read high
Procedure, shortened: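 A repair-deficient yeast strain is exposed to test compound, and growth is scored relative to vehicle-treated controls.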

Measured: growth inhibition

C[N+]1=C(c2cccnc2/C=N/O)OCC1(C)C
inactive: [1] 1.3% | [2] -19.4% | [3] -13.7% | [4] -5.1% | [5] -24.4% | [6] -33.1%

[NH-]C(CCC(N)=O)C(=O)O.[NH-]C(CCC(N)=O)C(=O)O.[Pd+2] (stereo not given)
inactive: [1] -14.6% | [2] -3.2% | [3] -7.55% | [4] -71.6% | [5] -1.1% | [6] -8.1%

COc1ccc(C)cc1C(=O)C[n+]1ccc2ccccc2c1
inactive: [1] -10.4% | [2] -0.8% | [3] -25.1% | [4] -21.4% | [5] -6.5% | [6] 0.15%

CCOP(=O)(CC(N)=O)OCC
inactive: [1] -4.9% | [2] 9.8% | [3] 3.5% | [4] 0.1% | [5] 13.8% | [6] -11.8%

CC(C)N(C(C)C)[PH+]1O[PH+](N(C(C)C)C(C)C)O[PH+](N(C(C)C)C(C)C)O[PH+](N(C(C)C)C(C)C)O[PH+](N(C(C)C)C(C)C)O1.[C-]#[O+].[C-]#[O+].[C-]#[O+].[C-]#[O+].[C-]#[O+].[C-]#[O+].[C-]#[O+].[Cr].[Cr] (stereo not given)
inactive: [1] 17.7% | [2] -5.45% | [3] -14.5% | [4] -0.75% | [5] 2.8% | [6] -3.8%

Cc1ccc2c(c1)N(CCCl)c1c(ccc3ccccc13)S2
inactive: [1] -6.55% | [2] -10% | [3] -6.55% | [4] -67.9% | [5] 22.2% | [6] -6.6%

c1c2c(cc3c1OCO3)-c1cc3ccc4c(c3c[n+]1CC2)OCO4
inactive: [1] 9.2% | [2] -9.1% | [3] 0.35% | [4] 4.9% | [5] -48.5% | [6] -52.5%

CC1(C)O[C@]2(C)CC[C@@H]1[C@@H](O)[C@@H]2N1CCCC1
inactive: [1] 1.75% | [2] -8.6% | [3] -6.75% | [4] -33.4% | [5] -6.75% | [6] 0.15%

CC(=O)Nc1cc([As](C)(=O)O)ccc1O
inactive: [1] -10.3% | [2] 1.75% | [3] 1.95% | [4] -41.5% | [5] -9.65% | [6] -1.85%

O=C([O-])c1ccccc1[SH2+].[Cr+3].[NH-]CC[NH-].[NH-]CC[NH-].[O-][Cl+3]([O-])([O-])O
inactive: [1] 11.9% | [2] -1.95% | [3] -11.8% | [4] -19.4% | [5] 1.35% | [6] -26.4%

COc1cc(OC)c(SC)cc1CC(C)N (stereo not given)
inactive: [1] -19.2% | [2] -0.95% | [3] -3.2% | [4] -16.1% | [5] 21.3% | [6] -3.05%

Cc1ccc(OP(=O)(Oc2ccc(C)cc2)Oc2ccc(C)cc2)cc1.Cc1ccc(OP(=O)(Oc2ccc(C)cc2)Oc2ccc(C)cc2)cc1.Cc1ccc(OP(=O)(Oc2ccc(C)cc2)Oc2ccc(C)cc2)cc1.Cc1ccc(OP(=O)(Oc2ccc(C)cc2)Oc2ccc(C)cc2)cc1.[O-][Cl+3]([O-])([O-])O.[Zn+2]
inactive: [1] 3.45% | [2] 9.9% | [3] 0.55% | [4] 6.45% | [5] 5.1% | [6] -21.9%

CC1CC(C)(C)[N+](C)(CCC(C(N)=O)(c2ccccc2)c2ccccc2)C1 (stereo not given)
inactive: [1] -8.2% | [2] -5.15% | [3] -7.8% | [4] 12.3% | [5] -16.4% | [6] 3.05%

Cc1ccc(C[N+](C)(C)C)cc1
inactive: [1] 10.6% | [2] -17.6% | [3] 6.7% | [4] 12.1% | [5] -10.1% | [6] 4.5%

CN(C)CCN1C(=O)CN=C(c2ccccc2Cl)c2cc(Cl)ccc21
inactive: [1] 15.8% | [2] 12.2% | [3] 27% | [4] 2.75% | [5] 0.2% | [6] 27.6%

CC/C(=C(/CC)c1ccc(OP(=O)(Cl)N(CCCl)CCCl)cc1)c1ccc(OP(=O)(Cl)N(CCCl)CCCl)cc1 (stereo not given)
inactive: [1] -2.35% | [2] -18% | [3] -8.3% | [4] -1.9% | [5] -2.45% | [6] 37.5%

CSCCC(NC(=O)C(Cc1ccccc1)NC(=O)CNC(=O)CNC(=O)C(N)Cc1ccc(O)cc1)C(=O)O (stereo not given)
inactive: [1] 12.4% | [2] 2.2% | [3] -6.45% | [4] 26.2% | [5] 14.4% | [6] 16.2%

N=C(N)n1cc(/C=N/N=C(N)N)cn1
inactive: [1] -4.4% | [2] -4.35% | [3] -0.15% | [4] 0.1% | [5] -8.3% | [6] 5.8%

CC1OC(n2cc(C(N)=O)c3c(N)ncnc32)C(O)C1O (stereo not given)
inactive: [1] 19.4% | [2] 20.9% | [3] 3.75% | [4] 16.9% | [5] 14.2% | [6] 20.1%

CCCC[N+]1(C)CCC(OC(=O)C(O)(c2ccccc2)C2CCCC2)C1 (stereo not given)
inactive: [1] 15.6% | [2] 5.25% | [3] 5.3% | [4] -32.8% | [5] -6.3% | [6] -5.5%
